This note sets out measurements from ChEMBL document CHEMBL3988442, “University of Dundee, Small-Polar-MMV Screening Library” (2021).

The assay relates to Trypanosoma brucei. Nature of the assay: Trypanosoma brucei 72 hour study. The assay is classed as functional, organism-based. Set-up: scale not given: in the data most compounds retested in dose-response had high values.

Screen size: about 66,000 compounds; about 960 (1.5%) showed an effect of 50% or more. What follows is part of a selection rich in strong results, with near analogues and random picks from the rest.

As to `Cc1nc(CN2CC[C@H](OCC3CC3)[C@@H]2Cc2cccnc2)cs1.O=C(O)C(F)(F)F.O=C(O)C(F)(F)F`, where the note is “30.3 µM, […]”, the “Percent Effect” value was -53.44%. Same read-out and setting: under `O=C(N[C@H]1CC[C@@]2(CCC(=O)N2CC2CC2)CC1)c1cnccn1` stands -8.587%; under `CCOc1cc2c(cc1CNC(Cc1cccs1)c1nccs1)OCO2.Cl` (configuration not stated), -21.18%; under `CN(C)C(=O)CN1CCc2ncnc(NC3CCC3)c2CC1.O=C(O)C(F)(F)F`, -31.13%. With `COc1cc(C2Nc3cc(Cl)ccc3C3=NCCN32)ccc1O` (configuration not stated), under “30.3 µM, […]”, the “Percent Effect” value is listed as 69.32%. For the compound `Cl.Cl.O=C([C@@H]1CSCN1)N1CC2(CCNCC2)c2cc(Cl)ccc21`, the “Percent Effect” value (30.3 µM, […]) is -15.46%. On the same count and under the same terms, with `CCOC(=O)N1CC2(CCNCC2)c2cc(Cl)ccc21.Cl` the figure was 80.77%. For the compound `CC1=C[C@@H](CN2CCCC2)[C@H](C(C)C)C[C@H]1Cc1nnc(C)o1`, the “Percent Effect” value (30 µM, 30.03 µM) was 17.59%.

With `Cc1cc(CCC(N)=O)cc(C2CCCN2Cc2cnc(C)nc2)n1` (configuration not stated), the “Percent Effect” value (30.3 µM, […]) was -5.889%.

With `CCCN1C[C@H](NC(=O)c2ccccc2F)[C@@H](c2ccc(OC)cc2)C1`, the “Percent Effect” value (30.3 µM, […]) was -8.438%. On the same count and under the same terms, with `CC(C)N1CCC(c2n[nH]cc2-c2ccnc(N)c2)C1` (configuration not stated) the figure was 2.3%. Regarding `Cc1nc(CN2CCC3(CC2)NC(=O)CC3c2ccccc2)cs1.O=C(O)C(F)(F)F` (configuration not stated), the “Percent Effect” value (30.3 µM, […]) is given as 10.42%. On the same count and under the same terms, under `Cl.c1cc(CC2CCCNC2)nc(NCCc2cnccn2)c1` (configuration not stated) stands -1.325%; under `O=C(Cc1cccc(F)c1F)NC1COc2ccccc2C1=O` (configuration not stated), -49.3%.

For `CN(C)c1cccc(C2CCCN2Cc2nnnn2C2CC2)c1` (configuration not stated), the “Percent Effect” value (30 µM, 30.03 µM) is listed as -5.59%. Consider `O=C(O)C(F)(F)F.O=C(c1ccc[nH]1)N1CCn2cc(CN3CCCC3)nc2C1`, for which the “Percent Effect” value (30 µM, 30.03 µM) is reported as -5.056%. Regarding `COC1COC2(CCN(C(=O)c3ccccc3F)CC2)C1` (configuration not stated), where the note is “30.3 µM, […]”, the “Percent Effect” value is reported as -57.28%. On to `Cn1ccnc1-c1nc(NC2CCCC2)ncc1-c1cccc(F)c1`, for which the “Percent Effect” value (30.3 µM, […]) was 20.44%. On the same count and under the same terms, under `CC(C)CC(=O)NC[C@H]1CC[C@H](C(c2ccccn2)N(C)C)CC1` (some centres not stated) stands -15.36%; under `CC(C)N(C)Cc1cnc2n1CCN(Cc1cccc(F)c1)C2.O=C(O)C(F)(F)F.O=C(O)C(F)(F)F`, -6.591%. On the same count and under the same terms, with `CCCc1noc(CS(=O)(=O)c2cccc(OC)c2)n1` the figure was 58.74%; with `Fc1ccc(-c2cnc(C3CCNCC3)cn2)cc1`, 58.37%. For `O=C(CC1CC1)N1CC[C@H]2[C@@H]1CCC(=O)N2Cc1ccncc1.O=C(O)C(F)(F)F`, the “Percent Effect” value (30 µM, 30.03 µM) is reported as -15.55%.

With `CC(C)n1c(=O)nc2n1C(=O)N(c1ccccc1)C2`, the “Percent Effect” value (30 µM, 30.03 µM) is listed as 14.82%.

On to `CN(C)CCO[C@H]1CN(CC2CC2)[C@@H]2CCCO[C@H]12.O=C(O)C(F)(F)F.O=C(O)C(F)(F)F`, for which the “Percent Effect” value (30.3 µM, […]) is 15.45%. Take `COCC1c2c(cnn2CC2CC2)CCN1Cc1nccs1.O=C(O)C(F)(F)F.O=C(O)C(F)(F)F` (configuration not stated): the “Percent Effect” value (30 µM, 30.03 µM) is 52.09%.

For the compound `CCc1cc(=O)[nH]c(-n2nc(C3CC3)cc2NC(=O)C2CC2)n1`, the “Percent Effect” value (30 µM, 30.03 µM) is reported as 97.36%.

Turning to `COc1cccc(N2Cc3nc(=O)n(C(C)C)n3C2=O)c1`, the “Percent Effect” value (30 µM, 30.03 µM) is -40.88%. The same measure, in the same setting: under `Cn1ncc2c(N3CCN4CCCCC4C3)nc(C3CCCC3)nc21` (configuration not stated) stands -37.34%. On the same count and under the same terms, under `Cn1cc(N2CCC3(CCCN(Cc4ccc(F)cc4)C3)C2=O)cn1.O=C(O)C(F)(F)F` (configuration not stated) stands 66.19%; under `O=C(O)C(F)(F)F.O=C(O)C(F)(F)F.O=C(O)C(F)(F)F.OCCN1CCC2(CC1)CC(NCc1ccccn1)c1ccccc1O2` (configuration not stated), -31.61%. In the case of `Cc1csc2c(N3CCNC(C(=O)NCc4cccnc4)C3)ncnc12` (configuration not stated), the “Percent Effect” value (30 µM, 30.03 µM) is on record as -5.987%.

For the compound `COCCN1C(=O)[C@H]2CC[C@@H]1CN(S(=O)(=O)c1ccc(C#N)cc1)C2`, the “Percent Effect” value (30.3 µM, […]) is -35.87%. Still for that read-out and setting: with `Cc1cc2ncc(CN(C)C)c(C3CCN(C)CC3)n2n1` the figure was 99.05%; with `O=c1[nH][nH]cc1-c1ccnc(NCCc2cccc(O)c2)n1`, -16.62%. On the same count and under the same terms, under `Cc1noc(C)c1C(=O)N1CC[C@]2(C[C@@H](OCc3cccnc3)CO2)C1.O=C(O)C(F)(F)F` stands -230.9%.

As for `CC(C)CC(=O)N1CC[C@H]2N(C)CC[C@@]2(C(=O)Nc2ccccc2)CC1.O=C(O)C(F)(F)F`, under “30 µM, 30.03 µM”, the “Percent Effect” value is reported as -17.6%. Regarding `Cc1nc(-c2ccc(F)c(F)c2)cc(C2CCNCC2)n1.Cl`, where the note is “30.3 µM, […]”, the “Percent Effect” value is 101.1%.

`Cc1cc(C)c2cc(CNCc3ccco3)c3nn(C)c(=O)n3c2c1`: the “Percent Effect” value (30.3 µM, […]) is reported as 8.532%. As for `CNC(=O)Nc1cc(-c2ccccc2C)nn1CCO`, under “30 µM, 30.03 µM”, the “Percent Effect” value was -25.05%.

As to `CCOCc1cc(CN2CCn3c(CO)nnc3C2)ccc1OC.O=C(O)CC(O)(CC(=O)O)C(=O)O`, the “Percent Effect” value (30.3 µM, […]) was -50.73%. Same read-out and setting: with `COc1cccc(O[C@H]2CCN(c3nc(C)cc(C)n3)CC[C@@H]2O)c1` the figure was -10.89%. Take `COc1ncccc1C(=O)N1CC[C@H]2C[C@@H](c3nccs3)O[C@@H]2C1`: the “Percent Effect” value (30 µM, 30.03 µM) is reported as -31.44%. For the compound `CCn1ncc(-c2cc(C(F)F)nc3sc(C(N)=O)c(N)c23)c1C`, the “Percent Effect” value (30 µM, 30.03 µM) is recorded as 26.92%. Still for that read-out and setting: with `CN(Cc1cccnc1)C1CC2(CCN(c3ccccn3)CC2)C1.O=C(O)C(F)(F)F.O=C(O)C(F)(F)F.O=C(O)C(F)(F)F` the figure was 54.5%.

In the case of `Cn1c(CCN2CCN(CCc3ccccc3)CC2)nc2ccccc21`, the “Percent Effect” value (30 µM, 30.03 µM) is listed as -13.15%. Still for that read-out and setting: with `Cc1nn(C(C)C)c(C)c1S(=O)(=O)Nc1cccc(F)c1` the figure was -2.912%.
